Results as given in the supplement of paper PMC11732987, “Enantioselective OTUD7B fragment discovery through chemoproteomics screening and high-throughput optimisation” (Communications Chemistry, 2025).

Tests used:
Test in all cases: log2 ratio of Biotin-Ahx-Ub-VS probe labelling (fragment/DMSO); higher = less target engagement (more negative = stronger competition), active = hit call of the paper (q ≤ 0.05, log2 ratio ≤ -1)
Details in all cases: compound concentration: 200 uM; treatment time: 3 h
USP34 = USP34 (UniProt Q70CQ2)
Method in brief: (§1)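 Average log2 ratios of fragment over vehicle were obtained by unpaired t-test from global-median-normalised Spectronaut label-free quantities. Proteins with ≥2 unique peptides were included. HEK293T lysate (495 µg per sample) was treated in triplicate with fragment at 200 µM or vehicle for 3 h, then with Biotin-Ahx-Ub-VS at 0.5 µM final for 1 h, and labelled DUBs were NeutrAvidin-enriched and run by diaPASEF LC-MS/MS.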

USP36 = molecular target: T1, USP36 (UniProt Q9P275)
T1 sequence (whole entry): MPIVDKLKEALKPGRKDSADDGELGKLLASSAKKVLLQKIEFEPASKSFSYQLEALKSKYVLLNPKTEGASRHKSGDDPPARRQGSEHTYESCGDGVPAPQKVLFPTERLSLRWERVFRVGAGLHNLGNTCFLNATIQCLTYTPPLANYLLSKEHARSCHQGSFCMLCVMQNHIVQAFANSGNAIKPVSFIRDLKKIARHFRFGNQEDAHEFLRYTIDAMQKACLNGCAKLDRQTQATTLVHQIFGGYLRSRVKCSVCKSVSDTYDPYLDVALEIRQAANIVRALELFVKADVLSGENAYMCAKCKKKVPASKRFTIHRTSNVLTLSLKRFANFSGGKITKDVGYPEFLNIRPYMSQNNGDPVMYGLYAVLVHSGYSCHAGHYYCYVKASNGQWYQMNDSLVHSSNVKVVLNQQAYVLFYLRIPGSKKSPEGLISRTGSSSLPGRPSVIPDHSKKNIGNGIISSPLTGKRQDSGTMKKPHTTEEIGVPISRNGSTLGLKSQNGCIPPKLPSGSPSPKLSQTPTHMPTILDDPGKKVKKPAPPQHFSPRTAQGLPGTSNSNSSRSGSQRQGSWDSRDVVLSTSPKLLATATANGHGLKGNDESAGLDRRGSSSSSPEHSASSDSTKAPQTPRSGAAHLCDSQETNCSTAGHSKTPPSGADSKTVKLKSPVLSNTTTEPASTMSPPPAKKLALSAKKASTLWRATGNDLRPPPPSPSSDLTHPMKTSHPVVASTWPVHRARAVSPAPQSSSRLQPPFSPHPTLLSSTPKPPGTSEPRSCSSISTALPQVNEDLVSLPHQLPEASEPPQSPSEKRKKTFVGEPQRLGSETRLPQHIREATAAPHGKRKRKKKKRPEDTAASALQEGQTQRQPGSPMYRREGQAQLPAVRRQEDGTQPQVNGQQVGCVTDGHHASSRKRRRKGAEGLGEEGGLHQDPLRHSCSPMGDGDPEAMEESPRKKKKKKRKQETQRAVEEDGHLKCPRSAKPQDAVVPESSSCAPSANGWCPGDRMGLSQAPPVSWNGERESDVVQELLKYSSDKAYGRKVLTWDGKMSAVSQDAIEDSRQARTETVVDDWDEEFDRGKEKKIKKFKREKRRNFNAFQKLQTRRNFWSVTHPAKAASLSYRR
Method in brief: as §1

USP38 = molecular target: T2, USP38 (UniProt Q8NB14)
T2 sequence (whole entry): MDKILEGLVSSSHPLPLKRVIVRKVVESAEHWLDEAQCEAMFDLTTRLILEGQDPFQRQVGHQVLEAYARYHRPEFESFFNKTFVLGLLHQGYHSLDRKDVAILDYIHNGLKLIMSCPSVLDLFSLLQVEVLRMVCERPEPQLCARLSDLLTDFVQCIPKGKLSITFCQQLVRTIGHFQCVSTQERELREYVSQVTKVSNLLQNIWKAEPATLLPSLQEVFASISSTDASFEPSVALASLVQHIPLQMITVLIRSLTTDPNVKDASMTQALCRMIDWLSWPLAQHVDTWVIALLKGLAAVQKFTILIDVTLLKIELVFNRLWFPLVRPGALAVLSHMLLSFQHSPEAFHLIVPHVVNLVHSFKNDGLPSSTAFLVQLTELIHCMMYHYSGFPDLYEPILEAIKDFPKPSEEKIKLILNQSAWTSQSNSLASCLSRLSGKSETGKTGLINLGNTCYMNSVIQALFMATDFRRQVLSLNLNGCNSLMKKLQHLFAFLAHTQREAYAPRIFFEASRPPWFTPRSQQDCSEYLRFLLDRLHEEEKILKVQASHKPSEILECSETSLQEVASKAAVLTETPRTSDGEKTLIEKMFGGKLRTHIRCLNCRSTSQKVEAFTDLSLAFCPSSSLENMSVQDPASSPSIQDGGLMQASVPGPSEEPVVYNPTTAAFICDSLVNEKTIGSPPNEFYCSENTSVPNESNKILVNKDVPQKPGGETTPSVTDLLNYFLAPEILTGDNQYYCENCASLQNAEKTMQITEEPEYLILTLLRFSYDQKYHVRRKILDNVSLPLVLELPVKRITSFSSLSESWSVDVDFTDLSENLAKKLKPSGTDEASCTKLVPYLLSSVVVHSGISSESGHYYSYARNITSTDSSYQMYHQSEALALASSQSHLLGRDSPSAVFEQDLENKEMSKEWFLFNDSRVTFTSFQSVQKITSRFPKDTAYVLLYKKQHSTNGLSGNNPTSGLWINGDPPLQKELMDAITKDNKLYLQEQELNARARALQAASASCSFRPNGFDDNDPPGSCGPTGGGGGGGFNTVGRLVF
Method in brief: as §1

USP39 = molecular target: T3, USP39 (UniProt Q53GS9)
T3 sequence (whole entry): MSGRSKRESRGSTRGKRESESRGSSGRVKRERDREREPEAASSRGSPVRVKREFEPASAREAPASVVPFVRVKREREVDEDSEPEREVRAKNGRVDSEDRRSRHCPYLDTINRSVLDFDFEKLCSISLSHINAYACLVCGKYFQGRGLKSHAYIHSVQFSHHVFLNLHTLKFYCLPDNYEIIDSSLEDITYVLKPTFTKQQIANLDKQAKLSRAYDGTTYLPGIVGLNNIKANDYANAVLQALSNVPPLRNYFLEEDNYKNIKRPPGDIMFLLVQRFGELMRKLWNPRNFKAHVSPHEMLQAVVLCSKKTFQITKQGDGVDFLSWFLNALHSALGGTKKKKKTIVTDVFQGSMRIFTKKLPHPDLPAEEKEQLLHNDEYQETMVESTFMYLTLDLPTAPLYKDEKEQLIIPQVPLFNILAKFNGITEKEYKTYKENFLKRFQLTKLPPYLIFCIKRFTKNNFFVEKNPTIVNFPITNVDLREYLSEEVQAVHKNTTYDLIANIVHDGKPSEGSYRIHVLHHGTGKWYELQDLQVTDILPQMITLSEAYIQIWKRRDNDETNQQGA
Method in brief: as §1

USP4 = molecular target: T4, USP4 (UniProt Q13107)
T4 sequence (whole entry): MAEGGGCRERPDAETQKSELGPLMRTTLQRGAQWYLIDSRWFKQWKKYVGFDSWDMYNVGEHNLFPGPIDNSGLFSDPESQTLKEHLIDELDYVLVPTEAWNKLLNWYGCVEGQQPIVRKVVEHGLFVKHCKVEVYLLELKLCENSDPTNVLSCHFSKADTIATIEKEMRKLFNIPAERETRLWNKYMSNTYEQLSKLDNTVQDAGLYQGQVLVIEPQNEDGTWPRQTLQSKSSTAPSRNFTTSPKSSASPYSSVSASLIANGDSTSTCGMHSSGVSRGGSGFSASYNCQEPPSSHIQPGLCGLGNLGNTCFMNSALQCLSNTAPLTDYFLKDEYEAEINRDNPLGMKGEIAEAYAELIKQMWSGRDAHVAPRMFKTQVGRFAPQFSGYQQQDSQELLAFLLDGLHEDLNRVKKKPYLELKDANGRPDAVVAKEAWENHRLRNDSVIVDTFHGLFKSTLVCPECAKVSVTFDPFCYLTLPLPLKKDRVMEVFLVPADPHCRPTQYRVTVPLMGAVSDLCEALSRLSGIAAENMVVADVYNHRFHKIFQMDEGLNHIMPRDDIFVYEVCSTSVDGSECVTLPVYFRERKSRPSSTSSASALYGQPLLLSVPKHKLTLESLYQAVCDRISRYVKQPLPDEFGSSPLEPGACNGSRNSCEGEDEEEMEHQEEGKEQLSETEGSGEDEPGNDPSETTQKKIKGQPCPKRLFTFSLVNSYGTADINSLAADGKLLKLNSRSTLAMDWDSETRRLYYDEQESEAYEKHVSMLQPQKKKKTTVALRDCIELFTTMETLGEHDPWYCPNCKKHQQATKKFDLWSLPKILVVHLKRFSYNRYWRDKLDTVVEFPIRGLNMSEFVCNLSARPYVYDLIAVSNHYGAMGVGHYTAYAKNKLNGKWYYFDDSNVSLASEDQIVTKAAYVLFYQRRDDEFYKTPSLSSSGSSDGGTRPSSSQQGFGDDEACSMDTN
Method in brief: as §1

Measured: log2 ratio of Biotin-Ahx-Ub-VS probe labelling

USP34, sequence (Q70CQ2 whole entry, the tested form may be a part): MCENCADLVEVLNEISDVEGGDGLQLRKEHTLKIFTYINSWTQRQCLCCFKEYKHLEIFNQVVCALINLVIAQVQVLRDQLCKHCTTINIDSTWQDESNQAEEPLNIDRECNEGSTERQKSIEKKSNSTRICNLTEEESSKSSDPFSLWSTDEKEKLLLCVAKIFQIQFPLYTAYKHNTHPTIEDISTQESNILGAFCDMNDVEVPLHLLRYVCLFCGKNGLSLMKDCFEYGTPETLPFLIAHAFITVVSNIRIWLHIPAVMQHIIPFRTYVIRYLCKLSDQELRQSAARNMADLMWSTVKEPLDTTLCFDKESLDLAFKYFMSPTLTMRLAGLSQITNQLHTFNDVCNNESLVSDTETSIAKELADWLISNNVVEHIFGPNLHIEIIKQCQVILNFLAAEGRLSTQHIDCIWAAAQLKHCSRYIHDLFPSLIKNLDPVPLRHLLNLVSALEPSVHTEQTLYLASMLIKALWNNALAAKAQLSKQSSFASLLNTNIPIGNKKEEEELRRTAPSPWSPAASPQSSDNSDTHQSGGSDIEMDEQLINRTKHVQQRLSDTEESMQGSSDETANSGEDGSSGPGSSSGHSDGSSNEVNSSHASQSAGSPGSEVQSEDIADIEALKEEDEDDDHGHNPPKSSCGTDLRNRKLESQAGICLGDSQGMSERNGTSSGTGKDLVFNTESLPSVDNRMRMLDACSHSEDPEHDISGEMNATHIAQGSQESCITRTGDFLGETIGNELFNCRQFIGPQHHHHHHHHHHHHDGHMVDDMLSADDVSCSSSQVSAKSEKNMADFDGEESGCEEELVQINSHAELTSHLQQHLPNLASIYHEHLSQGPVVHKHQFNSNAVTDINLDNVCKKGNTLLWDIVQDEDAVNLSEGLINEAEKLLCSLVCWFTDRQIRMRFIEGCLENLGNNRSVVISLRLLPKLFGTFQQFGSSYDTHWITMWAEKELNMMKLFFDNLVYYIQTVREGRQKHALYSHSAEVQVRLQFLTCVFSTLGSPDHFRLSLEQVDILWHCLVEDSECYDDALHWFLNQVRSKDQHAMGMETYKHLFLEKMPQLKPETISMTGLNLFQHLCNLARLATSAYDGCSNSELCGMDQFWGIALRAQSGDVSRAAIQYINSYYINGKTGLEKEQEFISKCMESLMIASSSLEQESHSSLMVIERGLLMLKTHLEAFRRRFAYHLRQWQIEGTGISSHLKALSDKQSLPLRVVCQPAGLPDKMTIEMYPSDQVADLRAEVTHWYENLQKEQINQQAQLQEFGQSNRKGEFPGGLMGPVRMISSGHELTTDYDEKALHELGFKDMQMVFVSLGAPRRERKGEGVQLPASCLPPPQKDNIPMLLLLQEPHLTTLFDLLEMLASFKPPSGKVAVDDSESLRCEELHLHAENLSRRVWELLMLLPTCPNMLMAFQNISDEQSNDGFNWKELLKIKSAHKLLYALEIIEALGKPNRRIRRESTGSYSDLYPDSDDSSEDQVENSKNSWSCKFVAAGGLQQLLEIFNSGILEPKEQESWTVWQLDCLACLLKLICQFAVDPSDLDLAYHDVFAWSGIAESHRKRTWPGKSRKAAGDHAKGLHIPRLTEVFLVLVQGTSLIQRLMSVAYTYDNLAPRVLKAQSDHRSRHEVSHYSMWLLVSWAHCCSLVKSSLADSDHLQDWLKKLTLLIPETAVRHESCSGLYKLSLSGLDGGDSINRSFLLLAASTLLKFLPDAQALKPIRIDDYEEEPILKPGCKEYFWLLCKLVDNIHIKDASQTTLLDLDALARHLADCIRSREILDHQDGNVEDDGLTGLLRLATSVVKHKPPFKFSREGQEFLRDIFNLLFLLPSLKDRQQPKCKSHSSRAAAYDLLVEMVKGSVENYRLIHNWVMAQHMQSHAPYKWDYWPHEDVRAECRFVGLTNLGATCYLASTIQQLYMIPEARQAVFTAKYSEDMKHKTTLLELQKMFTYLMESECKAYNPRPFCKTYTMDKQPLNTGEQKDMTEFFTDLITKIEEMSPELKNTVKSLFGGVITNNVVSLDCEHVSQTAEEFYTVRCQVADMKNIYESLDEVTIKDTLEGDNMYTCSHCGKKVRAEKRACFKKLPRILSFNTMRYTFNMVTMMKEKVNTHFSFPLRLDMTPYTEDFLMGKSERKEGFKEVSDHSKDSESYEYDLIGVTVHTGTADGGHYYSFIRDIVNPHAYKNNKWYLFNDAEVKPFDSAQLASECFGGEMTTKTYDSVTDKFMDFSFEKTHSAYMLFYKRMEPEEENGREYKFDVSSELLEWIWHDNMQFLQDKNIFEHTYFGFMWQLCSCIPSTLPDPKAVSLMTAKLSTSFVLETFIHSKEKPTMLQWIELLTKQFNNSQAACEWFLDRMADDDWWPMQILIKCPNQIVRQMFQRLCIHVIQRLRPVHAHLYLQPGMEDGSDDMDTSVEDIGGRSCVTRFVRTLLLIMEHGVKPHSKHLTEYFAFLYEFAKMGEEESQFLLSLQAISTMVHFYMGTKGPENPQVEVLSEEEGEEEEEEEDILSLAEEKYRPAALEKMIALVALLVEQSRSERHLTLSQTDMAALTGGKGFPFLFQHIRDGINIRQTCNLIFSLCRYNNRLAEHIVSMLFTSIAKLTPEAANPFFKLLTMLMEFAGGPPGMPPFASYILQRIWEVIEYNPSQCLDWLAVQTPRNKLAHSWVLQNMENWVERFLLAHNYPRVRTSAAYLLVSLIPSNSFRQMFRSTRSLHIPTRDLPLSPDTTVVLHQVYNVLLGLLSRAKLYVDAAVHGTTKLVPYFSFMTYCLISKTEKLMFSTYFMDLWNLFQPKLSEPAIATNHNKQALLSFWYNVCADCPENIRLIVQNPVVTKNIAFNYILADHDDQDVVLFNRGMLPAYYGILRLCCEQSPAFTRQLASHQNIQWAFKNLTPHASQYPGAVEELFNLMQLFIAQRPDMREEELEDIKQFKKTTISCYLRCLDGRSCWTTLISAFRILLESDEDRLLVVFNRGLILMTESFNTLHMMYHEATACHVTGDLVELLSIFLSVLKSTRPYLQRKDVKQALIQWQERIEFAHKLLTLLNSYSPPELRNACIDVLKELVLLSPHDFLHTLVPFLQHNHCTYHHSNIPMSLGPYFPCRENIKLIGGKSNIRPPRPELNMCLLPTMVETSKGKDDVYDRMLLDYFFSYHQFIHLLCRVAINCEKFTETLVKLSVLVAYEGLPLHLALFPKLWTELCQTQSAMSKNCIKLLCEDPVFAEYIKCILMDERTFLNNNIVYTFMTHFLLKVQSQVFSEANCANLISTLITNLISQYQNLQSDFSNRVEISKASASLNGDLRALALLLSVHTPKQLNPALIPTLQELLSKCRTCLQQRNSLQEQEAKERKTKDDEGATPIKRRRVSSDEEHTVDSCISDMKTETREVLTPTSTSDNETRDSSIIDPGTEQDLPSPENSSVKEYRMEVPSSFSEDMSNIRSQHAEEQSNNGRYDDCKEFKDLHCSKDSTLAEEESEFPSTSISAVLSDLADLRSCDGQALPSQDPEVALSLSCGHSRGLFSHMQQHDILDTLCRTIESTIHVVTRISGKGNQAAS

CCC(NC(=O)CCl)c1ccc(Cl)cc1 (stereo not given)
inactive: USP34 -0.142 | USP36 -0.231 | USP38 0.0692 | USP39 0.0269 | USP4 0.0111
